Measurements from PubChem BioAssay (EPA / NIEHS).
Calls of active or inactive are those of the source. The calls were made as follows: active = hit-call score of the fitted dose curve at least 0.9, where 1 is the maximum; inactive = score below 0.9.

Assay: IUF_NPC2a_radial_glia_migration_72hr: Leibniz Research Institute for Environmental Medicine (IUF) 72-hour Neural Progenitor Cell Migration Assay for Radial Glia Migration (NPC2a) (AID 2284299)
Method: IUF_NPC2-5 is a cell-based, multiplexed assay that uses hNPC, a human primary neural progenitor cells, with measurements taken at 72 or 120 hours after chemical dosing in a 96-well plate. Human neural progenitor cells (hNPC) are generated from human fetal brain cortex at gestational week (GW) 16-19. In the neural progenitor cell migration and differentiation assay (NPC2-5), hNPCs grown as spheres are plated on an extracellular matrix and migrate and differentiate out of the sphere core. The processes radial glia migration, neuronal and oligodendrocyte migration as well as neuronal differentiation, neuronal morphology and oligodendrocyte differentiation are studied using automated phase contrast imaging and automated fluorescence imaging in combination with high content image analysis. In parallel, the cell viability is assessed using an alamar blue viability assay and the cytotoxicity using a lactate dehydrogenase dependent membrane integrity assay.IUF_NPC2a_radial glia_migration_72hr is one of 12 assay components measured from the IUF_NPC2-5 assay. The migration distance of radial glia at 72 hr is assessed in um from the edge of the sphere core to the edge of the migration area based on brightfield images of each well. Therefore, each plate is scanned using a high content imaging device. Images are exported and the migration distance is measured manually in four directions using ImageJ. The mean of four measures per well is used as raw data input.Data from the IUF_NPC2a_radial_glia_migration_72hr component was analyzed at the endpoint IUF_NPC2a_radial_glia_migration_72hr in the positive analysis fitting direction relative to DMSO as the negative control and baseline of activity. Using a type of migration reporter, gain or loss-of-signal activity can be used to understand developmental effects.
Culture protocol: After the cell expansion period the cells are cultured for up to four weeks in which they are passaged every week as described in 3.6. Between one to three days after passaging spheres at a size of 0.3 mm are picked for the test method. For the assessment of neural progenitor cell migration and differentiation, the spheres are plated on poly-D-lysine/laminin coated 96-well flat bottom plates in differentiation medium (N2) to initiate migration and differentiation. Thereby one 0.3 mm big sphere is plated in the middle of a well. The differentiation medium consists of DMEM and Ham's F12 at a ratio of 3 to 1 supplemented with 1% N2 and 1% penicillin and streptomycin. Within 5 days NPCs radially migrate out of the sphere core and differentiate into radial glia cells (nestin positive), neurons (TUBB3 positive), oligodendrocytes (O4 positive) and astrocytes (GFAP positive). Cultivation during the test method is performed at 37C and 5% CO2 at a ph of 7.2-7.6.Exposure: 0.3 mm big hNPC are plated in the already prepared test conditions. Exposure starts at day 0 of differentiation and is continued over five days of differentiation until the experiment is terminated. Cells are fed with fresh medium at day 3 of differentiation. Therefore, half of the test condition solution (e.g. solvent control or compound dilution) is replaced by freshly prepared test condition solution.Test Method: Migration distance and cytotoxicity is determined after 72 hours based on brightfield images of each well. The assay is terminated by the assessment of cell viability and cytotoxicity as well as cell fixation after 120 h. Immunocytochemistry is performed for Hoechst positive nuclei, TUBB3 positive neurons and O4 positive oligodendrocytes. On the ICC images, migration after 120 hours, neuronal and oligodendrocyte number, neuronal morphology and neuron/oligodendrocyte specific migration is assessed. immunocytochemical staining (ICC) generates an image for each sphere. The plates are scanned using an automated high content imaging device and all nuclei and their positions are determined automatically based on their intensity and size. […]

Structure (SMILES)	outcome	AC50
COC(=O)N(C(=O)N1CO[C@@]2(C(=O)OC)Cc3cc(Cl)ccc3C2=N1)c1ccc(OC(F)(F)F)cc1	inactive	
CC(C)(C)C(=O)C(Oc1ccc(Cl)cc1)n1cncn1 (stereo unspecified)	inactive	
CNC(=O)Oc1cccc2ccccc12	inactive	
CCSC(=O)N1CCCCCC1		8.49 µM (active)
C=C(C)CN(CC)c1c([N+](=O)[O-])cc(C(F)(F)F)cc1[N+](=O)[O-]	inactive	
O=C(Nc1ccccc1-c1ccc(Cl)cc1)c1cccnc1Cl	inactive	
CO/N=C(/C1=NOCCO1)c1ccccc1Oc1ncnc(Oc2ccccc2Cl)c1F	inactive	
Cc1c(COC(=O)[C@@H]2[C@H](/C=C(\Cl)C(F)(F)F)C2(C)C)cccc1-c1ccccc1	inactive	
CCOP(=O)(OCC)Oc1nc(Cl)c(Cl)cc1Cl	inactive	
COP(=S)(OC)SCn1nnc2ccccc2c1=O	inactive	
CN/C(=N\[N+](=O)[O-])NCc1cnc(Cl)s1	inactive	
CS(=O)(=O)c1cc(C(F)(F)F)ccc1C(=O)c1cnoc1C1CC1	inactive	
CC1(C)C(C=C(Cl)Cl)C1C(=O)OC(C#N)c1cccc(Oc2ccccc2)c1 (stereo unspecified)	inactive	
CCNC(=O)NC(=O)C(C#N)=NOC	inactive	
N#CN=C1SCCN1Cc1ccc(Cl)nc1	inactive	
CS(=O)(=O)c1ccc(C(=O)C2C(=O)CCCC2=O)c([N+](=O)[O-])c1	inactive	
